Test [1] addresses NR5A2 wild type;histone octamer (Homo sapiens;, UniProt O00482;C0HKE1;Q6ZWY9;P84244;P62806 1-541;2-130;2-126;2-136;2-103, |). Kind of test: SeEN-seq (EMSA of nucleosome library followed by sequencing); 0.8 uM human NR5A2; 20 mM Tris-HCl pH 7.5, 120 mM NaCl, 1 mM MgCl2, 10 uM ZnCl2, 1 mM DTT, 100 ug/ml BSA, room temperature, 30 min; 0.1 uM nucleosome library; high values mean tight binding. In general terms: In EMSA bound probe runs differently from free probe, usually more slowly.

Test [2] deals with mouse Nr5a2 wild type;histone octamer (Mus musculus;, UniProt P45448;C0HKE1;Q6ZWY9;P84244;P62806 1-560;2-130;2-126;2-136;2-103, |). Kind of test: SeEN-seq (EMSA of nucleosome library followed by sequencing); 1.2 uM mouse Nr5a2; 20 mM Tris-HCl pH 7.5, 120 mM NaCl, 1 mM MgCl2, 10 uM ZnCl2, 1 mM DTT, 100 ug/ml BSA, room temperature, 30 min; 0.1 uM nucleosome library; high values mean tight binding.

B1: 61 (nucleosome)
DNA 1: ATCCTGGAGAATCCCGGTGCCGAGGCCGCTCAATTGGTCGTAGACAGCTCTAGCACCGCTTAATCAAGGCCACGCGCTGTCCCCCGCGTTTTAACCGCCAAGGGGATTACTCCCTAGTCTCCAGGCACGTGTCAGATATATACATCCTGTGAT
DNA 2: ATCACAGGATGTATATATCTGACACGTGCCTGGAGACTAGGGAGTAATCCCCTTGGCGGTTAAAACGCGGGGGACAGCGCGTGGCCTTGATTAAGCGGTGCTAGAGCTGTCTACGACCAATTGAGCGGCCTCGGCACCGGGATTCTCCAGGAT
modifications: reconstituted with mouse histones H2A, H2B, H3.3 and H4
Take B1: the binding signal in test [1] is 0.699 log2 enrichment (bound/unbound, relative to Widom 601); in test [2] it was 0.779 log2 enrichment (bound/unbound, relative to Widom 601).

B2: 64 (nucleosome)
DNA 1: ATCCTGGAGAATCCCGGTGCCGAGGCCGCTCAATTGGTCGTAGACAGCTCTAGCACCGCTTAAACGTCAAGGCCAGCTGTCCCCCGCGTTTTAACCGCCAAGGGGATTACTCCCTAGTCTCCAGGCACGTGTCAGATATATACATCCTGTGAT
DNA 2: ATCACAGGATGTATATATCTGACACGTGCCTGGAGACTAGGGAGTAATCCCCTTGGCGGTTAAAACGCGGGGGACAGCTGGCCTTGACGTTTAAGCGGTGCTAGAGCTGTCTACGACCAATTGAGCGGCCTCGGCACCGGGATTCTCCAGGAT
modifications: reconstituted with mouse histones H2A, H2B, H3.3 and H4
Consider B2, for which the binding signal in test [1] is 0.83 log2 enrichment (bound/unbound, relative to Widom 601); in test [2], 0.992 log2 enrichment (bound/unbound, relative to Widom 601).

B3: 63 (nucleosome)
DNA 1: ATCCTGGAGAATCCCGGTGCCGAGGCCGCTCAATTGGTCGTAGACAGCTCTAGCACCGCTTAAACTCAAGGCCACGCTGTCCCCCGCGTTTTAACCGCCAAGGGGATTACTCCCTAGTCTCCAGGCACGTGTCAGATATATACATCCTGTGAT
DNA 2: ATCACAGGATGTATATATCTGACACGTGCCTGGAGACTAGGGAGTAATCCCCTTGGCGGTTAAAACGCGGGGGACAGCGTGGCCTTGAGTTTAAGCGGTGCTAGAGCTGTCTACGACCAATTGAGCGGCCTCGGCACCGGGATTCTCCAGGAT
modifications: reconstituted with mouse histones H2A, H2B, H3.3 and H4
With B3, the binding signal in test [1] was 1.09 log2 enrichment (bound/unbound, relative to Widom 601); in test [2] it was 1.1 log2 enrichment (bound/unbound, relative to Widom 601).

B4: 67 (nucleosome)
DNA 1: ATCCTGGAGAATCCCGGTGCCGAGGCCGCTCAATTGGTCGTAGACAGCTCTAGCACCGCTTAAACGCACTCAAGGCCAGTCCCCCGCGTTTTAACCGCCAAGGGGATTACTCCCTAGTCTCCAGGCACGTGTCAGATATATACATCCTGTGAT
DNA 2: ATCACAGGATGTATATATCTGACACGTGCCTGGAGACTAGGGAGTAATCCCCTTGGCGGTTAAAACGCGGGGGACTGGCCTTGAGTGCGTTTAAGCGGTGCTAGAGCTGTCTACGACCAATTGAGCGGCCTCGGCACCGGGATTCTCCAGGAT
modifications: reconstituted with mouse histones H2A, H2B, H3.3 and H4
B4: the binding signal is 0.806 log2 enrichment (bound/unbound, relative to Widom 601) in test [1] and 0.96 log2 enrichment (bound/unbound, relative to Widom 601) in test [2].

B5: 66 (nucleosome)
DNA 1: ATCCTGGAGAATCCCGGTGCCGAGGCCGCTCAATTGGTCGTAGACAGCTCTAGCACCGCTTAAACGCATCAAGGCCATGTCCCCCGCGTTTTAACCGCCAAGGGGATTACTCCCTAGTCTCCAGGCACGTGTCAGATATATACATCCTGTGAT
DNA 2: ATCACAGGATGTATATATCTGACACGTGCCTGGAGACTAGGGAGTAATCCCCTTGGCGGTTAAAACGCGGGGGACATGGCCTTGATGCGTTTAAGCGGTGCTAGAGCTGTCTACGACCAATTGAGCGGCCTCGGCACCGGGATTCTCCAGGAT
modifications: reconstituted with mouse histones H2A, H2B, H3.3 and H4
In the case of B5, the binding signal in test [1] was 1.05 log2 enrichment (bound/unbound, relative to Widom 601); in test [2] it was 1.15 log2 enrichment (bound/unbound, relative to Widom 601).

B6: 62 (nucleosome)
DNA 1: ATCCTGGAGAATCCCGGTGCCGAGGCCGCTCAATTGGTCGTAGACAGCTCTAGCACCGCTTAAATCAAGGCCAGCGCTGTCCCCCGCGTTTTAACCGCCAAGGGGATTACTCCCTAGTCTCCAGGCACGTGTCAGATATATACATCCTGTGAT
DNA 2: ATCACAGGATGTATATATCTGACACGTGCCTGGAGACTAGGGAGTAATCCCCTTGGCGGTTAAAACGCGGGGGACAGCGCTGGCCTTGATTTAAGCGGTGCTAGAGCTGTCTACGACCAATTGAGCGGCCTCGGCACCGGGATTCTCCAGGAT
modifications: reconstituted with mouse histones H2A, H2B, H3.3 and H4
With B6, the binding signal in test [1] is 1.24 log2 enrichment (bound/unbound, relative to Widom 601); in test [2], 1.27 log2 enrichment (bound/unbound, relative to Widom 601).

B7: 69 (nucleosome)
DNA 1: ATCCTGGAGAATCCCGGTGCCGAGGCCGCTCAATTGGTCGTAGACAGCTCTAGCACCGCTTAAACGCACGTTCAAGGCCACCCCCGCGTTTTAACCGCCAAGGGGATTACTCCCTAGTCTCCAGGCACGTGTCAGATATATACATCCTGTGAT
DNA 2: ATCACAGGATGTATATATCTGACACGTGCCTGGAGACTAGGGAGTAATCCCCTTGGCGGTTAAAACGCGGGGGTGGCCTTGAACGTGCGTTTAAGCGGTGCTAGAGCTGTCTACGACCAATTGAGCGGCCTCGGCACCGGGATTCTCCAGGAT
modifications: reconstituted with mouse histones H2A, H2B, H3.3 and H4
As to B7, the binding signal was 0.77 log2 enrichment (bound/unbound, relative to Widom 601) in test [1] and 0.872 log2 enrichment (bound/unbound, relative to Widom 601) in test [2].

B8: 72 (nucleosome)
DNA 1: ATCCTGGAGAATCCCGGTGCCGAGGCCGCTCAATTGGTCGTAGACAGCTCTAGCACCGCTTAAACGCACGTACGTCAAGGCCACCGCGTTTTAACCGCCAAGGGGATTACTCCCTAGTCTCCAGGCACGTGTCAGATATATACATCCTGTGAT
DNA 2: ATCACAGGATGTATATATCTGACACGTGCCTGGAGACTAGGGAGTAATCCCCTTGGCGGTTAAAACGCGGTGGCCTTGACGTACGTGCGTTTAAGCGGTGCTAGAGCTGTCTACGACCAATTGAGCGGCCTCGGCACCGGGATTCTCCAGGAT
modifications: reconstituted with mouse histones H2A, H2B, H3.3 and H4
Take B8: the binding signal in test [1] was 1 log2 enrichment (bound/unbound, relative to Widom 601); in test [2], 1.27 log2 enrichment (bound/unbound, relative to Widom 601).

B9: 73 (nucleosome)
DNA 1: ATCCTGGAGAATCCCGGTGCCGAGGCCGCTCAATTGGTCGTAGACAGCTCTAGCACCGCTTAAACGCACGTACGCTCAAGGCCACGCGTTTTAACCGCCAAGGGGATTACTCCCTAGTCTCCAGGCACGTGTCAGATATATACATCCTGTGAT
DNA 2: ATCACAGGATGTATATATCTGACACGTGCCTGGAGACTAGGGAGTAATCCCCTTGGCGGTTAAAACGCGTGGCCTTGAGCGTACGTGCGTTTAAGCGGTGCTAGAGCTGTCTACGACCAATTGAGCGGCCTCGGCACCGGGATTCTCCAGGAT
modifications: reconstituted with mouse histones H2A, H2B, H3.3 and H4
For the molecule B9, the binding signal in test [1] was 1.28 log2 enrichment (bound/unbound, relative to Widom 601); in test [2], 1.51 log2 enrichment (bound/unbound, relative to Widom 601).

B10: 70 (nucleosome)
DNA 1: ATCCTGGAGAATCCCGGTGCCGAGGCCGCTCAATTGGTCGTAGACAGCTCTAGCACCGCTTAAACGCACGTATCAAGGCCACCCCGCGTTTTAACCGCCAAGGGGATTACTCCCTAGTCTCCAGGCACGTGTCAGATATATACATCCTGTGAT
DNA 2: ATCACAGGATGTATATATCTGACACGTGCCTGGAGACTAGGGAGTAATCCCCTTGGCGGTTAAAACGCGGGGTGGCCTTGATACGTGCGTTTAAGCGGTGCTAGAGCTGTCTACGACCAATTGAGCGGCCTCGGCACCGGGATTCTCCAGGAT
modifications: reconstituted with mouse histones H2A, H2B, H3.3 and H4
As for B10, the binding signal is 1.27 log2 enrichment (bound/unbound, relative to Widom 601) in test [1] and 1.51 log2 enrichment (bound/unbound, relative to Widom 601) in test [2].

B11: 65 (nucleosome)
DNA 1: ATCCTGGAGAATCCCGGTGCCGAGGCCGCTCAATTGGTCGTAGACAGCTCTAGCACCGCTTAAACGCTCAAGGCCACTGTCCCCCGCGTTTTAACCGCCAAGGGGATTACTCCCTAGTCTCCAGGCACGTGTCAGATATATACATCCTGTGAT
DNA 2: ATCACAGGATGTATATATCTGACACGTGCCTGGAGACTAGGGAGTAATCCCCTTGGCGGTTAAAACGCGGGGGACAGTGGCCTTGAGCGTTTAAGCGGTGCTAGAGCTGTCTACGACCAATTGAGCGGCCTCGGCACCGGGATTCTCCAGGAT
modifications: reconstituted with mouse histones H2A, H2B, H3.3 and H4
As to B11, the binding signal is 0.891 log2 enrichment (bound/unbound, relative to Widom 601) in test [1] and 1.14 log2 enrichment (bound/unbound, relative to Widom 601) in test [2].

B12: 71 (nucleosome)
DNA 1: ATCCTGGAGAATCCCGGTGCCGAGGCCGCTCAATTGGTCGTAGACAGCTCTAGCACCGCTTAAACGCACGTACTCAAGGCCACCCGCGTTTTAACCGCCAAGGGGATTACTCCCTAGTCTCCAGGCACGTGTCAGATATATACATCCTGTGAT
DNA 2: ATCACAGGATGTATATATCTGACACGTGCCTGGAGACTAGGGAGTAATCCCCTTGGCGGTTAAAACGCGGGTGGCCTTGAGTACGTGCGTTTAAGCGGTGCTAGAGCTGTCTACGACCAATTGAGCGGCCTCGGCACCGGGATTCTCCAGGAT
modifications: reconstituted with mouse histones H2A, H2B, H3.3 and H4
Consider B12, for which the binding signal in test [1] is 1.13 log2 enrichment (bound/unbound, relative to Widom 601); in test [2] it was 1.45 log2 enrichment (bound/unbound, relative to Widom 601).

B13: 68 (nucleosome)
DNA 1: ATCCTGGAGAATCCCGGTGCCGAGGCCGCTCAATTGGTCGTAGACAGCTCTAGCACCGCTTAAACGCACGTCAAGGCCATCCCCCGCGTTTTAACCGCCAAGGGGATTACTCCCTAGTCTCCAGGCACGTGTCAGATATATACATCCTGTGAT
DNA 2: ATCACAGGATGTATATATCTGACACGTGCCTGGAGACTAGGGAGTAATCCCCTTGGCGGTTAAAACGCGGGGGATGGCCTTGACGTGCGTTTAAGCGGTGCTAGAGCTGTCTACGACCAATTGAGCGGCCTCGGCACCGGGATTCTCCAGGAT
modifications: reconstituted with mouse histones H2A, H2B, H3.3 and H4
For B13, the binding signal in test [1] was 0.625 log2 enrichment (bound/unbound, relative to Widom 601); in test [2], 0.543 log2 enrichment (bound/unbound, relative to Widom 601).

B14: 8 (nucleosome)
DNA 1: ATCCTGGAGATCAAGGCCACCGAGGCCGCTCAATTGGTCGTAGACAGCTCTAGCACCGCTTAAACGCACGTACGCGCTGTCCCCCGCGTTTTAACCGCCAAGGGGATTACTCCCTAGTCTCCAGGCACGTGTCAGATATATACATCCTGTGAT
DNA 2: ATCACAGGATGTATATATCTGACACGTGCCTGGAGACTAGGGAGTAATCCCCTTGGCGGTTAAAACGCGGGGGACAGCGCGTACGTGCGTTTAAGCGGTGCTAGAGCTGTCTACGACCAATTGAGCGGCCTCGGTGGCCTTGATCTCCAGGAT
modifications: reconstituted with mouse histones H2A, H2B, H3.3 and H4
Consider B14, for which the binding signal in test [1] is 2.08 log2 enrichment (bound/unbound, relative to Widom 601); in test [2], 1.69 log2 enrichment (bound/unbound, relative to Widom 601).

B15: 9 (nucleosome)
DNA 1: ATCCTGGAGAATCAAGGCCACGAGGCCGCTCAATTGGTCGTAGACAGCTCTAGCACCGCTTAAACGCACGTACGCGCTGTCCCCCGCGTTTTAACCGCCAAGGGGATTACTCCCTAGTCTCCAGGCACGTGTCAGATATATACATCCTGTGAT
DNA 2: ATCACAGGATGTATATATCTGACACGTGCCTGGAGACTAGGGAGTAATCCCCTTGGCGGTTAAAACGCGGGGGACAGCGCGTACGTGCGTTTAAGCGGTGCTAGAGCTGTCTACGACCAATTGAGCGGCCTCGTGGCCTTGATTCTCCAGGAT
modifications: reconstituted with mouse histones H2A, H2B, H3.3 and H4
Turning to B15, the binding signal in test [1] is 3.63 log2 enrichment (bound/unbound, relative to Widom 601); in test [2] it was 3.37 log2 enrichment (bound/unbound, relative to Widom 601).

For the origin of these results see PMC11102866, “Nucleosome-bound NR5A2 structure reveals pioneer factor mechanism by DNA minor groove anchor competition”.
